AGP1 TOR yeast = modulators of TOR pathway AGP1-GFP in S. cerevisiae | GFP response vs DMSO, % at 10 µM | S. cerevisiae AGP1-GFP multiplex flow cytometry, 3 h; GFP as percent of DMSO wells | 320,000 compounds, 0.02% hits;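 active means GFP response relative to DMSO above a set limit, near screen average plus 3 SD, cut at about 150% in these data; inconclusive means fewer than 70 cells counted for the yeast strain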;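 further: median GFP channel fluorescence of the gated AGP1 strain per well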
RPL19A-GFP yeast = yeast TOR pathway RPL19A-GFP modulation; S. cerevisiae RPL19A-GFP strain, flow cytometry, 3 h; active compounds read low; percent response vs DMSO, % at 10 µM; 330,000 compounds, 0.3% hits;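 active means percent response vs DMSO below 50%; inconclusive means fewer than 70 events counted for the yeast strain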;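 further: median channel GFP fluorescence of the barcoded RPL19A-GFP strain; lower means less RPL19A-GFP as with rapamycin TOR inhibition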
LAP4 TOR yeast = modulators of TOR pathway LAP4-GFP in S. cerevisiae. AID 2023. 320,000 compounds, 0.34% hits. S. cerevisiae LAP4-GFP multiplex, flow cytometry GFP, 3 h; median GFP as percent of DMSO wells. GFP response vs DMSO, % at 10 µM;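 active means GFP response vs DMSO above a set limit, about the screen mean plus 3 SD, cut at about 150% in these data; inconclusive means under 70 cell events counted for the yeast strain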
Myeloid diff 2 = promotes myeloid progenitor differentiation | ER-HoxA9 myeloid progenitors, lysozyme-GFP differentiation, flow cytometry | calls only at 10 µM | 360,000 compounds, 1% hits | AID 624256;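 active means normalized GFP-positive differentiation at or above the plate's own cutoff, the solvent-only control mean plus 3 SD; inconclusive means no clear call, values can overlap the other calls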;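 further: cells exposed to compound for four days before flow analysis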
MEP2-GFP yeast = yeast TOR pathway MEP2-GFP modulation | S. cerevisiae MEP2-GFP strain, flow cytometry GFP, 3 h; 100% = DMSO control level | GFP response vs DMSO, % at 10 µM | 330,000 compounds, 0.51% hits;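 active means GFP response versus DMSO above a set limit, roughly screen mean plus 3 SD, cut at about 180% in these data; inconclusive means fewer than 70 cells counted for a yeast strain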;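 further: median GFP fluorescence of the barcode-gated MEP2-GFP cells per well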
CIT2 TOR yeast = alters CIT2-GFP fluorescence in TOR pathway yeast screen | S. cerevisiae CIT2-GFP strain, flow cytometry, 3 h; 100 means same as DMSO wells | GFP response vs DMSO, % at 10 µM | 320,000 compounds, 0.065% hits | AID 2029;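 active means GFP response relative to DMSO above a set limit, near the screen mean plus 3 SD, cut at about 150% in these data; inconclusive means Fewer than 70 cells measured for a yeast strain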;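 further: ratio of well median GFP fluorescence to mean of DMSO wells on the plate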
Of the large screens only hits and unclear results are named; the others gave an inactive call; [ ] = remark or other dose. An excerpt weighted towards active compounds, which were near 1.8% of everything screened.

Nc1nonc1-c1noc(-c2ccccc2Br)n1	RPL19A-GFP yeast 45.3[may fluoresce violet], MEP2-GFP yeast 260.9[may fluoresce violet], CIT2 TOR yeast inconclusive
O=C1/C(=C/C=C/c2ccccc2)Oc2c1ccc(O)c2CN1CCN(CCO)CC1	none
Clc1ccc(-c2nn3cnnc3s2)c(Cl)c1	AGP1 TOR yeast inconclusive, RPL19A-GFP yeast 45[may fluoresce violet], MEP2-GFP yeast 300[may fluoresce violet], CIT2 TOR yeast inconclusive
c1cnc2nc3c4ccccc4c4ccccc4c3nc2c1	Myeloid diff 2 active (no result: AGP1 TOR yeast, RPL19A-GFP yeast, LAP4 TOR yeast, MEP2-GFP yeast, CIT2 TOR yeast)
O=C(/C=C/c1ccc(Cl)cc1)c1ccc([N+](=O)[O-])o1	AGP1 TOR yeast inconclusive, RPL19A-GFP yeast 42.4[may fluoresce violet], Myeloid diff 2 inconclusive, MEP2-GFP yeast 279.3[may fluoresce violet], CIT2 TOR yeast inconclusive
Cn1c(/C=C/c2ccc(Br)cc2)c([N+](=O)[O-])c(=O)n(C)c1=O	none
CC(=O)Nc1c2c(nn1-c1ccccc1)CSC2	none
CCOC(=O)c1cnc2c(-c3ccccc3)cnn2c1N	RPL19A-GFP yeast 32[may fluoresce violet], MEP2-GFP yeast 529[may fluoresce violet], CIT2 TOR yeast inconclusive (no result: AGP1 TOR yeast)
O=C1/C(=C/c2cccc(F)c2)Oc2cc(O)ccc21	none
O=C(Nc1nc2c(s1)CN(Cc1ccccc1)CC2)C1CCC1	none
CCOC(=O)c1cnc2c(C)cccc2c1NCc1ccco1	Myeloid diff 2 active
COc1ccc(OC)c(NC(=O)CSc2nnc(-c3ccco3)n2-c2ccc(C(=O)O)cc2)c1	AGP1 TOR yeast inconclusive, RPL19A-GFP yeast 37[may fluoresce violet], MEP2-GFP yeast 279[may fluoresce violet], CIT2 TOR yeast inconclusive
CCOc1ccc(CN2CCN(Cc3cc4c(cc3Cl)OCO4)CC2CCO)cc1 (configuration not stated)	AGP1 TOR yeast inconclusive, RPL19A-GFP yeast inconclusive, LAP4 TOR yeast inconclusive, MEP2-GFP yeast inconclusive, CIT2 TOR yeast inconclusive
CCCCOC(=O)c1ccc(-c2ccc(/C=N/NC(=S)NCC)o2)cc1	Myeloid diff 2 active
O=C(CCNS(=O)(=O)c1ccc(Cl)cc1)NCCc1ccccc1	none (no result: AGP1 TOR yeast, RPL19A-GFP yeast, LAP4 TOR yeast, MEP2-GFP yeast, CIT2 TOR yeast)
CC1(CCc2ccccc2)NC(=O)N(CC(=O)Nc2ccccc2C#N)C1=O (configuration not stated)	none
c1ccc(NC2=Nc3ccccc3CS2)cc1	Myeloid diff 2 active
O=C1NC(=S)S/C1=C/c1ccc(N2CCOCC2)o1	Myeloid diff 2 active
CC(=O)c1c(C)[nH]c(C(=O)NNC(=O)COc2ccc(Cl)cc2C)c1C	none
COc1ccc(N2C(=O)[C@@H]3[C@H](C2=O)[C@H](C(=O)c2ccc(OC(C)=O)cc2)N2N=CC=C[C@@H]32)cc1	none (no result: Myeloid diff 2)
NC(=O)c1ccc(SCC(=O)NC2CCCCC2)c([N+](=O)[O-])c1	none (no result: Myeloid diff 2)
CC(=O)Nc1ccccc1OCC(=O)NC1CCCCC1C (configuration not stated)	none
CCc1ccc(-c2nc(SCC(=O)N(CCOC)c3c(N)n(Cc4ccccc4)c(=O)[nH]c3=O)n[nH]2)cc1	none
Cc1ccc(OCC(=O)Nc2ccc3c(c2)nc2n3CCOC2)cc1	none
Cc1n[nH]c(C)c1N1C(=O)c2cccc3c(N4CCCCCC4)ccc(c23)C1=O	Myeloid diff 2 active
COc1ccc(CNc2cccnc2Cl)cc1	none (no result: AGP1 TOR yeast, RPL19A-GFP yeast, LAP4 TOR yeast, MEP2-GFP yeast, CIT2 TOR yeast)
Cc1ccccc1CN1CCN(C2CCC2)CC1CCO (configuration not stated)	none (no result: Myeloid diff 2)
O=C(Nc1ccc(F)cc1)C(c1ccccc1)N1CCN(c2ccncc2)CC1 (configuration not stated)	none (no result: AGP1 TOR yeast, RPL19A-GFP yeast, LAP4 TOR yeast, MEP2-GFP yeast, CIT2 TOR yeast)
CC(=O)COc1ccc2c(c1C)O/C(=C\c1ccco1)C2=O	Myeloid diff 2 active
CCC1CCCCN1CCN1C(=O)C2C(C(=O)Nc3cccc(OC)c3)C3C=CC2(O3)C1C(=O)NC1CCCCC1 (configuration not stated)	MEP2-GFP yeast 560[may fluoresce violet], CIT2 TOR yeast inconclusive
OC[C@@H]1CN(Cc2ccc(-c3ccccc3)cc2)C[C@H](n2cnc3c(NCc4ccco4)ncnc32)O1	none (no result: AGP1 TOR yeast, RPL19A-GFP yeast, LAP4 TOR yeast, MEP2-GFP yeast, CIT2 TOR yeast)
COc1ccc(CCNC(=S)N2CCC(C(N)=O)CC2)cc1	none
C=CCn1c(SCC(=O)Nc2cccnc2Cl)nnc1-c1ccc(C(C)(C)C)cc1	none
COc1cccc(Nc2nc(-c3sc(NC(=O)c4ccccc4)nc3C)cs2)c1	Myeloid diff 2 active (no result: AGP1 TOR yeast, RPL19A-GFP yeast, LAP4 TOR yeast, MEP2-GFP yeast, CIT2 TOR yeast)
Cc1ccc(NC(=O)CN2C(=O)c3ccccc3S2(=O)=O)c(C)c1	AGP1 TOR yeast inconclusive, RPL19A-GFP yeast 33[may fluoresce violet], MEP2-GFP yeast 276[may fluoresce violet], CIT2 TOR yeast inconclusive
O=C1CNC(=S)N1Cc1ccccc1	none
O=[N+]([O-])c1ccc(NN=Cc2ccc(O)cc2)nc1	none (no result: AGP1 TOR yeast, RPL19A-GFP yeast, LAP4 TOR yeast, MEP2-GFP yeast, CIT2 TOR yeast)
Nc1nc(N)c2c(ccc3c2ccn3Cc2cccc([N+](=O)[O-])c2)n1	Myeloid diff 2 active (no result: AGP1 TOR yeast, RPL19A-GFP yeast, LAP4 TOR yeast, MEP2-GFP yeast, CIT2 TOR yeast)
Cc1cccn2c(=O)c3cc(C(=O)NCC4CCCO4)c(=N)n(C4CCCC4)c3nc12 (configuration not stated)	AGP1 TOR yeast inconclusive, RPL19A-GFP yeast 24[may fluoresce violet], MEP2-GFP yeast inconclusive, CIT2 TOR yeast inconclusive
Cc1c([N+](=O)[O-])cnc(Sc2ccccc2)c1[N+](=O)[O-]	LAP4 TOR yeast 294.0
Nc1c(C(=O)Nc2nc3ccccc3s2)sc2nc(-c3cccs3)ccc12	Myeloid diff 2 active
N=c1c(C(=O)NCC2CCCO2)cc2c(=O)n3ccccc3nc2n1C1CCCC1 (configuration not stated)	AGP1 TOR yeast inconclusive, RPL19A-GFP yeast inconclusive, LAP4 TOR yeast inconclusive, MEP2-GFP yeast inconclusive, CIT2 TOR yeast inconclusive
Cc1ccc(Cl)cc1N1CCN(C(=O)c2cn(C)c(=O)c3c2c2ccccc2n3C)CC1	Myeloid diff 2 active
Cc1c(N=Cc2ccco2)c(=O)n(-c2ccccc2)n1C	none
COc1cc(Cl)c(S(=O)(=O)N2CCCC2)cc1Cl	none
COc1ccc(/C=N/NC(=O)c2cccc(NC(=O)c3ccc(Cl)cc3)c2)c(OC)c1	Myeloid diff 2 active
O=C(Nc1nc(-c2cccs2)cs1)c1ccc(S(=O)(=O)N2CCCCC2)cc1	none
Cc1cc(C(=O)N2CC(C)CC(C)C2)c(C)o1 (configuration not stated)	none
COc1ccc(C2CC(=O)C(C(c3ccc(O)cc3)C3C(=O)CC(c4ccc(OC)cc4)CC3=O)C(=O)C2)cc1 (configuration not stated)	MEP2-GFP yeast 239.3 (no result: Myeloid diff 2)
COc1ccc(S(=O)(=O)Nc2cc(C(=O)NC(C)C)ccc2N2CCOCC2)cc1	none
Cc1ccccc1NC(=O)c1ccc2c(c1)C(=O)N(CCC(C)C)C2=O	none
O=C(CCS(=O)(=O)c1ccccc1)Nc1nc(-c2cccs2)cs1	Myeloid diff 2 active
CCOc1ccc2ccccc2c1C(=O)N1CCN(c2ccccc2)CC1	Myeloid diff 2 active
CCOc1ccc(NC(=O)NC2CCS(=O)(=O)C2)cc1 (configuration not stated)	none
CCC(C)NCCCOc1ccc(C)cc1OC (configuration not stated)	none
COc1ccc(NC(=O)COC(=O)c2ccco2)c([N+](=O)[O-])c1	MEP2-GFP yeast 202.1, CIT2 TOR yeast 217.4
